PubChem BioAssay
Records with an inconclusive call do not appear. Calls of active or inactive are those of the source.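 The calls were made as follows, unless noted: active = viability at or below 27.92% in each of two runs, the all-compound median minus 4 SD; inconclusive = no clear call, values can overlap the other calls; inactive = the rest.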

Tests used:
[1] = reducers of endogenous Her2 protein level, primary screen, SKBR3 breast tumor cells, AlphaScreen, ATP viability (AID 461;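 active = Her2 level under about 52% in both replicate screens, with viability over 70% of control, limit read from the data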;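 as to Her2 level: lower value means less Her2 protein in the cells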;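 as to viability: percent of carrier control wells set as 100% viability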); details: 18-24 h, measured here: SKBR3 viability, ATP luminescence, at 10 µM
[2] = biological target: Receptor tyrosine-protein kinase erbB-2 (Homo sapiens) (UniProt P04626); experiment: as above; details: 18-24 h, at 10 µM, stronger effect = lower value
[3] = SK-BR-3 cell growth inhibitors, pilot screen, 24 h, human (AID 572;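 active = viability at or below 10% of carrier control in both of two separate runs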;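 also: compound exposure lasted between 18 and 24 h rather than exactly 24 h; 100% = carrier-treated control wells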); details: SK-BR-3 viability, CellTiter-Glo luminescence, at 10 µM, stronger effect = lower value
[4] = HUVEC growth inhibition – cell-based, human, primary screen (AID 575;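 active = viability at or below 30% in both replicate assays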;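 also: 100% = median of untreated cell wells with 0.1% DMSO on each plate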); details: HUVEC proliferation, CellTiter-Glo luminescence, 72 h; at 10 µM; stronger effect = lower value
[5] = growth inhibitors of H69AR lung tumor, primary screen, human, duplicate replicates (AID 580;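 active = viability at or under a set limit in both replicates, limit being median viability minus 3 SD, cut at about 48% in these data, passing the limit was not always enough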;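 also: 100% = mean luminescence of untreated wells and 0% = no signal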); details: H69AR lung tumor cells viability, ATP luminescence, 72 h; at 10 µM; stronger effect = lower value
[6] = reversal of MRP1-mediated doxorubicin resistance, pilot screen, H69AR cells, doxorubicin co-treatment (AID 601;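 active = viability loss from added drug above about 55%, and viability with drug at most 40%, in both replicates, limit read from the data, passing the limit was not always enough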); details: CellTiter-Glo, 72 h, at 10 µM; for differential viability (reversal): stronger effect = higher value
[7] = 384-well plate pilot, post-Golgi transport modulator project, inhibition of yeast transport mutant growth (AID 636; in the data active = inhibition above about 31%); details: absorbance 615 nm, about 18 h, stronger effect = higher value
[8] = growth suppression of yeast trafficking mutant, preliminary HTS, modulators of trafficking downstream of Golgi apparatus project, 1536-format plate, OD 615 nm (AID 637; in the data active = inhibition above about 30%); details: yeast transport mutant growth, absorbance 615 nm, 18 h; stronger effect = higher value
[9] = OD615 S. cerevisiae growth inhibition, permissive medium, pilot counter-assay, permissive growth control for S. cerevisiae lifespan shortening project (AID 705;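 active = growth inhibition above 25% in both replicates, a cutoff set 3 SD above the mean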); details: OD615, 24 h, at 10 µM, stronger effect = higher value
[10] = Restrictive medium S. cerevisiae growth inhibition, OD615, pilot screen of yeast lifespan reduction project, restrictive growth control (AID 706;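 active = growth inhibition above a set limit, 3 SD over mean compound inhibition, in both replicates, cut at about 43% in these data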;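 also: modified DeaD lifespan yeast strain shifted to restrictive glucose medium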); details: OD615, 48 h, at 10 µM, stronger effect = higher value
[11] = viability gain of MRP-1-high H69AR cells under doxorubicin, pilot screen, MRP-1 activator project, CellTiter-Glo, duplicate (AID 807;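 active = viability increase at or above a cutoff of the median across tested compounds plus 3 SD, cut at about 8.5% in these data, passing the limit was not always enough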;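 also: compound pretreatment 18-22 h then 72 h combined with doxorubicin; 0% = doxorubicin alone and 100% = vehicle without doxorubicin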); details: H69AR viability with doxorubicin, CellTiter-Glo luminescence; at 10 µM; stronger effect = higher value
[12] = growth suppression of beta-catenin knockout HCT116, pilot screen, human colon tumor cells (AID 823;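 active = cell viability at or below a set limit in both duplicate runs, the limit being the all-compound median minus 4 SD, cut at about 23% in these data, passing the limit was not always enough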;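 also: 0% = wells killed by 20 µM Hyamine and 100% = untreated DMSO cell wells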); details: CellTiter-Glo, 60 h, at 10 µM, stronger effect = lower value
[13] = growth suppression of PTEN-deleted HCT116, pilot screen, cell-based, HCT116 clonal line, CellTiter-Glo (AID 824); details: 60 h, at 10 µM, stronger effect = lower value;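 also: 0% = 20 µM Hyamine control and 100% = vehicle cell control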
[14] = inhibitors of the yeast RAM network, pilot screen, dse1pr::URA3 reporter, 5-FOA selection (AID 869;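 active = inhibition over a set limit, the all-compound mean plus 3 SD, in both replicate runs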;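 also: 0% = DMSO wells with no growth and 100% = 10 µM 1-NA-PP1 with full growth; RAM network block rescues cells from 5-FOA so hits raise OD615 growth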); details: S. cerevisiae dse1pr::URA3 5-FOA growth, OD615, 2 d; at 10 µM; stronger effect = higher value; strain carries analog-sensitive mutant Cbk1 kinase
[15] = RAM signaling pathway blockade in yeast – S. cerevisiae, Pdr1DBD-CYC8 efflux-inhibited sensitized strain, primary screen (AID 1298;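 active = RAM network inhibition above 8.4% in each of two replicates, 3 SD over the compound average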;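 also: 0% = DMSO untreated cells without growth and 100% = 10 µM 1-NA-PP1 full growth; higher means more yeast growth rescued from 5-FOA killing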); details: S. cerevisiae cbk1-as DSE1-URA3 strain, 5-FOA growth OD615, 2 d; at 50 µM; stronger effect = higher value
[16] = H69AR cells + 2 uM doxorubicin, measured here: viability with 2 uM doxorubicin, stronger effect = lower value
[17] = H69AR cells, compound alone cytotoxicity

Receptor tyrosine-protein kinase erbB-2 (Homo sapiens), sequence (P04626 whole entry, looked up): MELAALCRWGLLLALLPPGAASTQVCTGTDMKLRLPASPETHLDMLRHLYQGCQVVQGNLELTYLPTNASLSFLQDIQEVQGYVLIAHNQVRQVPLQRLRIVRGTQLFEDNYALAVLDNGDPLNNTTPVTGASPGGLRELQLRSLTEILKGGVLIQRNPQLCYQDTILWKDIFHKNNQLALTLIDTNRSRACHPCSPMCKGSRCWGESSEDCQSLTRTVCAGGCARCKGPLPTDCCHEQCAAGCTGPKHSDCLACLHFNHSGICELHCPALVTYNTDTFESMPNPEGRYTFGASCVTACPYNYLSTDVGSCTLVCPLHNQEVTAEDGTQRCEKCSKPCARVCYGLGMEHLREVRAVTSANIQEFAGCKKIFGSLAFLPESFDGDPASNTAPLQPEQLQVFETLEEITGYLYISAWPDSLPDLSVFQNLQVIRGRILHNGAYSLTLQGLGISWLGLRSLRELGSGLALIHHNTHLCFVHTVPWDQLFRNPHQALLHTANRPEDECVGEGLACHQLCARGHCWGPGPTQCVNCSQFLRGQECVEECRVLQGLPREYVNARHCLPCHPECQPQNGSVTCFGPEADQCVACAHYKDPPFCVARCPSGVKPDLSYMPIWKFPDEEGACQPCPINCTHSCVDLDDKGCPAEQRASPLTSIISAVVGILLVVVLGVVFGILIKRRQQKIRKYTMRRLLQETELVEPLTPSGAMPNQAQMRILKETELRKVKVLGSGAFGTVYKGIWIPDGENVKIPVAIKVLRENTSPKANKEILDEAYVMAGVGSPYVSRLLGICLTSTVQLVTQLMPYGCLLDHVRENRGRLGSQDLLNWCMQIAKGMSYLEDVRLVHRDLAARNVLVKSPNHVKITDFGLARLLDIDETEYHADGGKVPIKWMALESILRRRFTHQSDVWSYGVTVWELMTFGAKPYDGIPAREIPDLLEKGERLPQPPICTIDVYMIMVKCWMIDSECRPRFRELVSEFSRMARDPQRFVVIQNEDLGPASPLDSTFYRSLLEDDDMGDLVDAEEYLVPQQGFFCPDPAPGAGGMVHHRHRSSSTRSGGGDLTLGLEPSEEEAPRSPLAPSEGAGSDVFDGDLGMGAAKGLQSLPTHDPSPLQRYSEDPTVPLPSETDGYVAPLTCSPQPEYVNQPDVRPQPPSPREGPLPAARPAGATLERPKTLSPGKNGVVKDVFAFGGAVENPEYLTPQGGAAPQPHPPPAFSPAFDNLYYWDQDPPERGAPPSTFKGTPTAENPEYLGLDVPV

Row | SMILES | viability [1] [%] | Her2 level [2] | viability [3] | viability [4] | viability [5] | differential viability (reversal) ([6]; H69AR cells + 2 uM doxorubicin) | viability [6, 16] [%] | viability [6, 17] [%] | inhibition [7] | inhibition [8] | growth inhibition [9] | growth inhibition [10] | viability increase [11] | viability [12] | viability [13] | inhibition [14] | RAM network inhibition [15]
1 | CC(C)Cc1nnc(NS(=O)(=O)c2ccc(Cl)cc2)s1 | 91.5 | 98% (inactive) | 91.5% (inactive) | 90.1% (inactive) | 90% (inactive) | -4.72% (inactive) | 94.7 | 90 | -4.53% (inactive) | -0.5% (inactive) | -22.6% (inactive) | 3.6% (inactive) | 2.68% (inactive) | 99.2% (inactive) | 96.7% (inactive) | 1.43% (inactive) | 4.53% (inactive)
2 | COC(=O)CN1C(=O)CC(C)(C)S(=O)c2ccccc21 (stereo not drawn) | 114 | 110% (inactive) | 114% (inactive) | 118% (inactive) | 99.3% (inactive) | 8.85% (inactive) | 90.4 | 99.3 | -4.4% (inactive) | 16.3% (inactive) | -14.5% (inactive) | -3.88% (inactive) | -0.45% (inactive) | 107% (inactive) | 99.7% (inactive) | 0.32% (inactive) | 2.09% (inactive)
3 | COCCn1cc(C(=O)c2ccccc2OCC(=O)Nc2cc(C)on2)cc(C#N)c1=O | 82.5 | 115% (inactive) | 82.5% (inactive) | 89% (inactive) | 108% (inactive) | 6.63% (inactive) | 102 | 108 | -2.76% (inactive) | -1.17% (inactive) | -25.8% (inactive) | -14% (inactive) | -0.5% (inactive) | 92.9% (inactive) | 99.5% (inactive) | 1.68% (inactive) | 3.2% (inactive)
4 | O=c1c2ccccc2nc(SCc2nc(-c3ccccc3)no2)n1-c1ccc(F)cc1 | 90.5 | 98% (inactive) | 90.5% (inactive) | 79.7% (inactive) | 89.7% (inactive) | -5.78% (inactive) | 95.5 | 89.7 | -5.73% (inactive) | 2.17% (inactive) | 2.33% (inactive) | -3.72% (inactive) | -1.52% (inactive) | 72.2% (inactive) | 68.6% (inactive) | 1.77% (inactive) | 8.86% (inactive)
